Data reported in PubChem BioAssay AID1347165 (National Center for Advancing Translational Sciences (NCATS), 2019).
“And” between values parts separate entries of the source, which are not always exact repeats. Equal entries are not always repeated. In all, about 220,000 compounds went through this assay and about 5,700 (2.6%) were called active. Inconclusive results (about 18%) are left out. The sample holds actives, similar compounds and a random draw of the others, so the mix is not that of the screen. The call rests on the fitted dose curve; in most records, active means well fitted inhibition curve with a large enough effect; inconclusive means small, poorly fitted or top-dose-only effect; inactive means no such curve, though single readings can be large or run the other way.

Biological target: Lysine-specific demethylase 5B (Homo sapiens) (UniProt Q9UGL1)
Assay: Primary screen for KDM5B Histone Demethylases FDH-coupled qHTS; further: nearly all actives have a fitted effect of over 70% in size; on activity change, negative = inhibition: 0% is about no effect
Conditions: FDH-coupled NADH fluorescence (FDH is formaldehyde dehydrogenase); series mostly up to 57.7 µM; activity change, negative = inhibition: at the top concentration
Summary of the method: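 Inhibition is measured as reduced NADH fluorescence generation from FDH coupling to formaldehyde release. Truncated KDM5BΔAP at 200 nM final acts on H3K4me3 peptide (12.5 µM in substrate mix) in pH 7.5 HEPES buffer with Tween-20, 30 min, room temperature.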
Potency means the concentration at half of the fitted maximal effect.

Lysine-specific demethylase 5B (Homo sapiens), sequence (Q9UGL1 whole entry, looked up): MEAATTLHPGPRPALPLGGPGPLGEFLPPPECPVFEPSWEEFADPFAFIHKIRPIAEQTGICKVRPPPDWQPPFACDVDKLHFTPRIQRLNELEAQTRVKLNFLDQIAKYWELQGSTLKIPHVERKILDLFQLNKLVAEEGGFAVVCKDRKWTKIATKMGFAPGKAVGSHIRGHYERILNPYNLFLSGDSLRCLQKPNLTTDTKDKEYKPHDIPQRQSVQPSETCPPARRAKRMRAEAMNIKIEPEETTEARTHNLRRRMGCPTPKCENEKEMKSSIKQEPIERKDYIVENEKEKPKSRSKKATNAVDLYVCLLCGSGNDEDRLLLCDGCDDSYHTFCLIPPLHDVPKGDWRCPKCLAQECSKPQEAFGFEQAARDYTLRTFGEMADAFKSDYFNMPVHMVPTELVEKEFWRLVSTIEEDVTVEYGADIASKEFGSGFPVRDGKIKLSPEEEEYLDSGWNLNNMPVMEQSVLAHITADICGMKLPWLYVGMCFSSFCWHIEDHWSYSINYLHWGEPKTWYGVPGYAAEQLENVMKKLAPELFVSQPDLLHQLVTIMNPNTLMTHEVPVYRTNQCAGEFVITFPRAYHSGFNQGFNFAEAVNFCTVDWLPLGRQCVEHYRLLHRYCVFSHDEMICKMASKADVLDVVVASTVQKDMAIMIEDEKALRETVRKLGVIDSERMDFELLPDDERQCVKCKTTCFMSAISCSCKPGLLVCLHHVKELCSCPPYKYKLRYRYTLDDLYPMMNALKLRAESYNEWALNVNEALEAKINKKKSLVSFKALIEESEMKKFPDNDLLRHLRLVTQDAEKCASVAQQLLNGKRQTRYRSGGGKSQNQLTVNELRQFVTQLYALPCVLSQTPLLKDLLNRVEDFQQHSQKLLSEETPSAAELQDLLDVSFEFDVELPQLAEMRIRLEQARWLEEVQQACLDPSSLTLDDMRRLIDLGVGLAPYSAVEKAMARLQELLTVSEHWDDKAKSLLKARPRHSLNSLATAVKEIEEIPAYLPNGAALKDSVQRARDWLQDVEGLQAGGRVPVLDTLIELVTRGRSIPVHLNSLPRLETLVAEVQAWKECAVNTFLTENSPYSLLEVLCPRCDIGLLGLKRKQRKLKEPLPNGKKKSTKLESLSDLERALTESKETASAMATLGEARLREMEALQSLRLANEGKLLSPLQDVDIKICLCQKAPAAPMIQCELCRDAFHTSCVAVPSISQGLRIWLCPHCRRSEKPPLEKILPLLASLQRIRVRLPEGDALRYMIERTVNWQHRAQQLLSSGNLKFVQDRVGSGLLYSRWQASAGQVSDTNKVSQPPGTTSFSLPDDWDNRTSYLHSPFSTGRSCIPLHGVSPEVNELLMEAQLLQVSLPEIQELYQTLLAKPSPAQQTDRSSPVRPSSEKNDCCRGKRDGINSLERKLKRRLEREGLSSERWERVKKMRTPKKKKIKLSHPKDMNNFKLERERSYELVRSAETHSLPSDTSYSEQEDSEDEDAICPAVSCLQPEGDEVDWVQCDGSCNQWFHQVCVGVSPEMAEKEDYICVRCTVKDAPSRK

Row | Structure (SMILES) | activity change, negative = inhibition | Potency
1 | CSc1ccc(CNC23CC4CC(C)(CC(C)(C4)C2)C3)cc1 | 16.9% (inactive) | –
2 | O=C(NCc1ccc(Cl)cc1)c1cc(-c2ccc[nH]2)n[nH]1 | -9.79% (inactive) | –
3 | O=C(Nc1ccsc1)N[C@H]1C[C@H]2C(=O)NC[C@@H](CCC(=O)N3CCC(O)CC3)N2C1 | -27.4% [at 86.2 µM] (inactive) | –
4 | Cn1ccc(Nc2cc3c(cn2)CN(CCc2ccccc2)CCN3)n1 | -22.9% [at 86.2 µM] (inactive) | –
5 | COc1nccnc1NC1CCN(C(=O)NCc2ccccc2)CC1 | – | 28.2 µM (active)
6 | CCN(CC)c1ccc(C(=S)N(C)C)cc1 | -28.5% (inactive) | –
7 | O=C(c1cc(-c2ccc(Cl)s2)nc2ccccc12)N1CCOCC1 | -666% (inactive) | –
8 | O=C(NC1CCN(c2cc(C(F)(F)F)ncn2)CC1)c1ccc(F)cc1 | 9.96% (inactive) | –
9 | Cc1cccc(C)c1-c1nc(C(=O)N2CCN(c3ncccn3)CC2)n2ccccc12 | – | 31.6 µM (active) and 28.2 µM (active)
10 | COc1ccc(C(=O)OCC(=O)NCC(F)(F)F)cc1 | 10.4% (inactive) | –
11 | COc1ccc(Nc2ccccc2)cc1 | -15% (inactive) | –
12 | O=C(NC1(c2ccc(Cl)cc2)CCC1)c1cc(Cl)c[nH]1 | 4.6% (inactive) | –
13 | Cc1cccc(C)c1-c1nc(C(=O)NCc2ccc(F)cc2)n2ccccc12 | – | 28.2 µM (active)
14 | C=CCn1c(SCc2coc(-c3cccc(Cl)c3)n2)nnc1C1CCS(=O)(=O)C1 (configuration not stated) | -12.8% (inactive) | –
15 | CCC(=O)Nc1ccc(Cl)cc1C | -3.1% (inactive) | –
16 | COc1ccc(CNC(=O)COC(=O)C(CCSC)N2C(=O)c3ccccc3C2=O)cc1 (configuration not stated) | -3.03% (inactive) | –
17 | Cc1ccccc1CN1C(=O)c2ccccc2Sc2ccc(C(=O)NCCCN3CCOCC3)cc21 | -1.46% (inactive) | –
18 | COc1cccc(-c2nc3ccc(-c4ccc5c(c4)OCO5)cc3o2)c1OC | -2830% (inactive) | –
19 | CNC(=O)c1cccc(NC(=O)CC(C)(C(=O)O)c2ccccc2)c1 (configuration not stated) | 1.72% (inactive) | –
20 | CCOc1ccc(CC(=O)N2CCCC3(C2)Nc2cccnc2NC3=NC2CCCC2)cc1 (configuration not stated) | – | 28.2 µM (active)
21 | COc1ccc(Nc2cc(Cl)ccc2C(=O)O)cn1 | -24.1% (inactive) | –
22 | CC(=O)N1CCN(C(=O)c2ccc3c(ccn3C)c2)CC1 | -2.69% (inactive) | –
23 | O=C(OC1CCOC1=O)c1ccccc1SC1CCOC1=O (configuration not stated) | -15.3% (inactive) | –
24 | CC(C)C(=O)N1CC(=O)Nc2ccc(F)cc2C1c1ccc(F)cc1 (configuration not stated) | 18.1% (inactive) | –
25 | COc1ccccc1NC(=O)C1c2ccccc2C(=O)N(CC(C)C)C12CCCC2 (configuration not stated) | 0.393% (inactive) | –
26 | COC(=O)c1sccc1S(=O)(=O)Nc1ccc(OC)cc1 | -19.7% (inactive) | –

Row | Structure (SMILES) | activity change, negative = inhibition | Potency
27 | CC/C(=N\NC(=O)c1ccc(C(C)(C)C)cc1)c1ccccc1 | 23.3% (inactive) | –
28 | O=C(Cc1ccc(F)cc1)NC1CCN(c2cc(-c3ccc(Cl)cc3)[nH]n2)CC1 | -21.9% (inactive) | –
29 | C=CCOc1cccc(NC(=O)c2ccccc2Cl)c1 | 17.9% (inactive) | –
30 | CN(C(=O)Cn1nc(Cc2cccnc2)c2ccccc2c1=O)c1ccccc1Cl | 4.77% (inactive) | –
31 | c1cc(-c2ccc3c(c2)OCCCO3)n2ncnc2n1 | – | 15.8 µM (active)
32 | COc1cccc(NC(=O)Cn2c(=O)cc(C)c3c(C)nn(-c4cccc(F)c4)c32)c1 | 10.7% (inactive) | –
33 | Cn1ncc2c(Nc3cccc4c3CCCC4)ncnc21 | -4.66% (inactive) | –
34 | CCOC(=O)C(=O)Nc1ccc(C(=O)OC)cc1 | 23.4% (inactive) | –
35 | CCC(=O)Nc1ccc2nnc(-c3ccc(C(=O)Nc4ccc(OC)cc4)cc3)n2c1 | – | 25.1 µM (active)
36 | CC(C)CC(=O)N1CCC(c2noc(-c3cnccn3)n2)C1 (configuration not stated) | -1.65% (inactive) | –
37 | CC(C)(CC(=O)O)CC(=O)N[C@H]1CO[C@H]2[C@@H]1OC[C@@H]2Nc1nccc(-c2ccc3c(c2)OCO3)n1 | – | 28.2 µM (active)
38 | CC(C)NC(=O)c1ccccc1NC(=O)C(Cl)Cl | -10.1% (inactive) | –
39 | Cc1nc2ccc(C(=O)NCCCOCC3CC3)cc2nc1C | 3.23% (inactive) | –
40 | CC(C)n1ncc2cc(C(=O)N3CCCCc4ccccc43)cnc21 | 6.87% (inactive) | –
41 | COc1ccc(-c2nc3ccc(C(=O)NCc4ccc(C)cc4)cc3nc2-c2ccc(OC)cc2)cc1 | -187% (inactive) | –
42 | CCNC(=O)NC(=O)C(C)OC(=O)c1ccc(C(=O)OC)cc1 (configuration not stated) | 8.54% (inactive) | –
43 | CNC(=O)[C@@H]1CN(C(=O)c2n[nH]c3ccccc23)C[C@H]1COC | -15.7% (inactive) | –
44 | Cc1nn(-c2ccc(C(C)(C)C)cc2)c(C)c1[C@@H]1C=C[C@@H](NC(=O)c2ccco2)C1 | – | 31.6 µM (active)
45 | CN(C)C[C@@H]1CN(C)C[C@H]1NC(=O)c1ccnnc1 | -4.54% (inactive) | –
46 | O=C(Nc1ccc(-n2cccn2)cc1)C1CCN(Cc2ccsc2)CC1 | 23.1% (inactive) | –
47 | N#CCCN1CCN(C(=O)c2cn3ccnc(-c4ccccc4)c3n2)CC1 | -13.1% (inactive) | –
48 | CCOC(=O)C1CCN(C(=O)c2ccc(-c3ccc(N4CCCCCC4)nc3)cc2)CC1 | – | 15.8 µM (active)
49 | CCCn1nc(C(=O)Nc2sc3c(c2C(N)=O)CCC3)c2ccccc2c1=O | -13.1% (inactive) | –
50 | O=C(COc1ccc2c(=O)c(-c3ccccc3)coc2c1)N1CCN(c2ccccn2)CC1 | -1.74% (inactive) | –
51 | COc1ccc(-c2ccc3nnc(CNC(=O)C(C)Oc4ccc(Cl)cc4)n3n2)cc1 (configuration not stated) | – | 28.2 µM (active)
52 | COc1ccc(C2=NC(c3ccncc3)=Nc3ccc(Br)cc3N2)cc1 | -26.1% (inactive) | –
